# In all, about 140,000 sequences were measured (“enrichment ratio after two sorts for PhoP signalling”: median about 0, highest 2% from about 11 on). The entries come from a sample that favours the highest values as a whole.
# B1: PhoQ; a variant is named by its letters at X, in order, P23837 (parent)
# chain: MKKLLRLFFPLSLRVRFLLATAAVVLVLSLAYGMVALIGYSVSFDKTTFRLLRGESNLFYTLAKWENNKLHVELPENIDKQSPTMTLIYDENGQLLWAQRDVPWLMKMIQPDWLKSNGFHEIEADVNDTSLLLSGDHSIQQQLQEVREDDDDAEMTHSVAVNVYPATSRMPKLTIVVVDTIPVELKSSYMVWSWFIYVLSANLLLVIPLLWVAAWWSLRPIEALAKEVRELEEHNRELLNPATTRELTSLVRNLNRLLKSERERYDKYRTTLTDLTHSLKTPLXXLQXXLRSLRSEKMSVSDAEPVMLEQISRISQQIGYYLHRASMRGGTLLSRELHPVAPLLDNLTSALNKVYQRKGVNISLDISPEISFVGEQNDFVEVMGNVLDNACKYCLEFVEISARQTDEHLYIVVEDDGPGIPLSKREVIFDRGQRVDTLRPGQGVGLAVAREITEQYEGKIVAGESMLGGARMEVIFGRQHSAPKDE
# Variants of: B1
# Experiment: enrichment ratio after two sorts for PhoP signalling (ratio (wild type AVST 3.29)); higher = more functional
# Conditions: with PhoP (E. coli)
row,Variant,enrichment ratio
1,EDTD,≤ 0.25
2,RDHH,≤ 0.25
3,GWHV,≤ 0.25
4,YFPW,≤ 0.25
5,LVPS,≤ 0.25
6,NTCA,≤ 0.25
7,HTEF,≤ 0.25
8,LAEC,≤ 0.25
9,IDHP,≤ 0.25
10,WPTA,14.3
11,DMSV,≤ 0.25
12,WPTS,≤ 0.25
13,TMSV,16.5
14,TVSV,14.9
15,TASV,17.9
16,KASV,≤ 0.25
17,WPTD,≤ 0.25
18,KMSV,≤ 0.25
19,SPSV,≤ 0.25
20,NASV,≤ 0.25
21,HCSV,≤ 0.25
22,VEEC,≤ 0.25
23,ITEG,0.328
24,RMAH,≤ 0.25
25,NGEP,≤ 0.25

row,Variant,enrichment ratio
1,ATVR,4.36
2,QILH,≤ 0.25
3,MNDG,≤ 0.25
4,GVPD,≤ 0.25
5,VQKT,≤ 0.25
6,RQKC,≤ 0.25
7,HSFA,≤ 0.25
8,ICYS,≤ 0.25
9,FLCS,≤ 0.25
10,TMVF,≤ 0.25
11,TGMC,31.9
12,HRMC,≤ 0.25
13,HKMC,≤ 0.25
14,HIMC,48.5
15,PTMC,≤ 0.25
16,NSMC,≤ 0.25
17,HFMC,≤ 0.25
18,GGMC,≤ 0.25
19,ASMC,12.1
20,ATMC,11.2
21,RGMC,≤ 0.25
22,TKMC,77.6
23,AARL,≤ 0.25
24,DMIF,≤ 0.25
25,KFMC,≤ 0.25

row,Variant,enrichment ratio
1,FCMC,≤ 0.25
2,TIMC,9
3,TFMC,16.5
4,SGMC,12.8
5,PFMC,≤ 0.25
6,TRMC,2.53
7,SGFC,≤ 0.25
8,NGMC,≤ 0.25
9,HGMC,13.3
10,FSMC,16.1
11,KSMC,≤ 0.25
12,KDFY,≤ 0.25
13,EPYY,≤ 0.25
14,FDYI,≤ 0.25
15,QVCS,≤ 0.25
16,LEAV,≤ 0.25
17,REVC,≤ 0.25
18,FGTK,≤ 0.25
19,RCMC,≤ 0.25
20,AVMM,52.7
21,MEMM,0.38
22,HKMM,≤ 0.25
23,ACMM,14.1
24,ANRM,≤ 0.25
25,FVMM,8.76

row,Variant,enrichment ratio
1,ANRA,≤ 0.25
2,TKMM,31.6
3,TVMM,0.563
4,ANMM,32.7
5,HPRS,≤ 0.25
6,SFMM,0.454
7,EPTF,≤ 0.25
8,ATNR,≤ 0.25
9,FVFQ,≤ 0.25
10,DMFY,≤ 0.25
11,NDFH,≤ 0.25
12,YEAF,≤ 0.25
13,WSCA,≤ 0.25
14,AAPM,4.08
15,AHMM,≤ 0.25
16,ADMM,≤ 0.25
17,ASMM,41.3
18,APMM,≤ 0.25
19,ARMM,5.29
20,AAMM,13
21,VRMM,≤ 0.25
22,AIMM,35.5
23,AKMM,30.4
24,AYMM,≤ 0.25
25,IEAL,≤ 0.25

row,Variant,enrichment ratio
1,NQSL,≤ 0.25
2,PQWK,≤ 0.25
3,SKWQ,≤ 0.25
4,KCME,≤ 0.25
5,HCSH,≤ 0.25
6,SPSH,≤ 0.25
7,TVSH,15.9
8,TVHE,≤ 0.25
9,TSKH,≤ 0.25
10,TVME,11.7
11,TSSH,11.3
12,TVCE,13.5
13,KSSH,≤ 0.25
14,TVCI,0.444
15,PVME,≤ 0.25
16,HTVK,≤ 0.25
17,KMRS,≤ 0.25
18,IPKF,≤ 0.25
19,AQWL,≤ 0.25
20,PAAR,≤ 0.25
21,LETM,≤ 0.25
22,RMVY,≤ 0.25
23,NVCS,≤ 0.25
24,TVCA,14.5
25,PVCS,≤ 0.25

row,Variant,enrichment ratio
1,SPCA,≤ 0.25
2,PVCA,≤ 0.25
3,TVCS,11.4
4,PKSQ,≤ 0.25
5,RQKT,≤ 0.25
6,IWNV,≤ 0.25
7,LQKK,≤ 0.25
8,LFFM,≤ 0.25
9,ITFY,≤ 0.25
10,WWLL,≤ 0.25
11,SQCS,14.7
12,SNNW,1.31
13,SNAI,22
14,LNAI,≤ 0.25
15,WQCS,≤ 0.25
16,SNCS,19.6
17,SFAI,≤ 0.25
18,SNIF,≤ 0.25
19,IQCS,≤ 0.25
20,GFWW,1.03
21,LGGY,≤ 0.25
22,ESVH,≤ 0.25
23,PMVM,≤ 0.25
24,KCTV,≤ 0.25
25,GMTV,0.937

row,Variant,enrichment ratio
1,TCTV,12.6
2,TCTF,12.4
3,KCTF,≤ 0.25
4,LSTF,≤ 0.25
5,LQSN,≤ 0.25
6,PMKC,≤ 0.25
7,AKDL,≤ 0.25
8,NKTC,≤ 0.25
9,MFTC,≤ 0.25
10,MEFA,≤ 0.25
11,MESC,10.2
12,MEFC,12.8
13,METC,45.8
14,MKFC,≤ 0.25
15,LQYS,≤ 0.25
16,KENY,≤ 0.25
17,IMSK,≤ 0.25
18,EIPN,≤ 0.25
19,MRSG,≤ 0.25
20,NESG,≤ 0.25
21,PESG,≤ 0.25
22,MESN,7.39
23,MESG,15.7
24,SLSG,11.8
25,QESN,5.1

row,Variant,enrichment ratio
1,TESG,24.9
2,SRSG,≤ 0.25
3,TESN,20.2
4,PLSG,≤ 0.25
5,QESG,6.03
6,GKLS,≤ 0.25
7,SVRW,≤ 0.25
8,RDAA,≤ 0.25
9,KNCK,≤ 0.25
10,VGMN,≤ 0.25
11,HWYH,≤ 0.25
12,IYMC,≤ 0.25
13,EKVI,≤ 0.25
14,HFDW,≤ 0.25
15,HAFN,≤ 0.25
16,EAES,≤ 0.25
17,SQSG,6.12
18,FCSG,≤ 0.25
19,SCSG,20.2
20,AESN,11
21,STSG,8.56
22,KYSG,≤ 0.25
23,AKSG,5.13
24,AESG,25.4
25,SESG,28.9
